From PubChem BioAssay
FLuc inh: Photinus pyralis luciferase inhibition; purified P. pyralis luciferase, luminescence, biochemical; Potency, µM (series often up to 115 µM), hits mostly inhibitors; actives 2.5% (n = 76,000); also: nearly all actives have a fitted effect of over 65% in size
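Cell-free enzyme assay, 10nM P. pyralis luciferase, luciferin and ATP each at 10uM. Inhibition profiled over a 6-point titration, read as luminescence.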
HEK cytotox: kills HEK 293 cells; HEK 293 viability, ATP luminescence (CellTiter-Glo), 48-72 h; Potency, µM (highest dose often 115 µM), for the others: at the highest dose activity change, negative = cytotoxicity, hits mostly inhibitors; actives 6.6% (n = 94,000); AID 1345083; also: nearly all actives have a fitted effect of over 60% in size
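HEK 293 seeded at 250 cells/well receive compound via pintool. After 48 or 72 hr at 37 degree Celsius, 5% CO2 and 95% humidity, CellTiter-Glo is dispensed and luminescence read following 10 min at room temperature.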
3T3 cytotox: cytotoxic compounds in NIH 3T3 cells; actives 4.3% (n = 94,000); NIH 3T3 viability, CellTiter-Glo ATP luminescence, 48-72 h; Potency, µM (highest dose often 96.7 µM), for inactives: at the top dose activity change, negative = cytotoxicity, usual class: inhibitors; also: nearly all actives have a fitted effect of over 55% in size
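Luminescent ATP readout (CellTiter-Glo, 10 min RT) after 48 or 72 hr compound exposure of NIH 3T3 cells seeded at 400 cells/well in 1536-well format; quantitative HTS.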
hNpr1 antagonist: blocks ANP-stimulated signaling of human Npr1 receptor. AID 1347048. HEK293 hNpr1 GloSensor cGMP, ANP-stimulated luminescence. Potency, µM (doses to about 46.3 µM), inactives show at the top dose activity change, negative = inhibition, usual class: inhibitors. actives 1.6% (n = 76,000). P16066; calls by dose curve; also: nearly all actives have a fitted effect of over 60% in size
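HEK293 cells stably expressing human Npr1 and cGMP GloSensor pGS-40F, loaded 2 h with 2% GloSensor reagent, given compound 30 min at room temperature. Luminescence read before and 20 min after 0.1 nM hNppA.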
Numbers without * were called inactive; i = inactive; ? = inconclusive; . = not tested or not shown; [ ] = dose if it differs, or a comment. An excerpt weighted towards active compounds, which were near 11% of everything screened. Unless noted, calls follow the shape of the dose curve; as a rule, active = well fitted curve in the direction sought with a large enough effect; inconclusive = small, poorly fitted or top-dose-only effect, or another doubt; inactive = no such curve, though single readings can be large; an effect the other way counts as inactive or inconclusive. % is scaled to controls: 0 for no effect and ±100 for the full control effect; potency is read from the fitted curve at half-maximal effect.

SMILES	FLuc inh	HEK cytotox	3T3 cytotox	hNpr1 antagonist
O=C(Nc1nn(-c2cccc(F)c2)c2cccc(N3CCOC3=O)c12)C1CCC1	i	-10%	-23%	-8%
O=C(Cc1ccccc1)Nc1ccnn1C1CCN(Cc2ccc3cccc(F)c3n2)CC1	i	-25%	-29%	-11%
O=C1Nc2ccc(-c3cccc(C(F)(F)F)c3)cc2C(=O)N2CCN(C(=O)c3cccs3)C[C@H]12	i	22µM*	45µM*	-22%
CN(Cc1ccc(F)cc1)Cc1cnc(S(C)(=O)=O)n1CCCc1ccccc1	i	20µM*	?	0%
CCC(=O)N1CC(N(Cc2ccccc2)C2CCOCC2)C1	.	-7%	i	.
CC(C)CCN1CCOc2cc(C(=O)Nc3ccc(F)cc3)ccc2C1	i	?	?	?
CCNc1ncnc2c1CN(C1CCNCC1)C(=O)CN2C	.	-15%	-11%	.
CCc1nc2c(c(-c3ccc(Cl)cc3)n1)CN(Cc1ccc(C(F)(F)F)cc1)CC2	i	89µM*	?	3%
C=CCNC(=O)[C@@H]1Cc2c[nH]c3cccc(c23)[C@H](CC(C)C)N1	i	?	?	4%[70.6 µM]
COc1ccc(Nc2ccnc(N3CCC(NC(=O)C4CCCC4)CC3)n2)cc1	.	50µM*	?	.
Cc1ccc(CN2CC[C@H](c3nc4cc(C)ccc4o3)C2)cc1	45µM*	?	?	0%[70.6 µM]
CC(=O)N1CCNc2cc(-c3ccc(Oc4ccccc4)cc3)ncc2C1	20µM*	71µM*	?	-19%[70.6 µM]
Cc1cc(C)n(CCC(=O)NCC2CCN(c3cc(-c4ccc(Cl)cc4)[nH]n3)CC2)n1	i	35µM*	32µM*	-20%
CC(C)(C)CN1CCOC[C@H]1c1ncc(-c2ccc(C(F)(F)F)cc2)[nH]1	i	71µM*	79µM*	?
CSc1ccc(CNC(=O)c2cc3c(=O)[nH]c(C)cn3n2)cc1	13µM*	-9%	-25%	9%
COc1ccc(C(=O)Nc2ccc3c(c2)CN(Cc2ccccc2Cl)C(=O)C(C)O3)cc1OC (configuration not stated)	i	?	?	-3%
O=C1CC2(CCN(c3nc(-c4ccccc4)no3)CC2)CN1Cc1ccccc1	i	?	?	?
CN(Cc1nccs1)Cc1cccn1C	i	?	-13%[174 µM]	-5%[70.6 µM]
Cc1cccc(-c2ccc(CN)cc2)c1	.	63µM*	32µM*	.
CC(C)C[C@@H]1N[C@H](C(=O)N2CCN(c3ncccn3)CC2)Cc2c[nH]c3cccc1c23	i	79µM*	?	-1%[70.6 µM]
C#CCNC(=O)c1nc(-c2ccc(Cl)cc2)c2cnccn12	?	?	?	-21%[70.6 µM]
CN(C)C(=O)c1ccnc(-c2nnc3ccc(N4CCCCC4)nn23)c1	i	5%[172 µM]	32µM*	-2%[70.6 µM]
COCCN1CCOc2nc(-c3cc(F)ccc3OC)ncc2C1=O	i	?	?	3%[70.6 µM]
O=C1COc2ccc(OCc3ccccc3)nc2CN1CCOc1ccccc1	i	89µM*	?	?
COc1ccc(-c2nnc3ccc(N4CCN(C(C)=O)CC4)nn23)nc1	i	-4%[172 µM]	?	-8%[70.6 µM]
SMILES	FLuc inh	HEK cytotox	3T3 cytotox	hNpr1 antagonist
COc1ccc(C)cc1NC(=O)COc1ccc(-c2nnc3n2CCCC3)cc1	i	?	?	1%
Cc1ccc(NC(=O)NCCc2ncc(C)n2C2CCC2)cc1C	i	79µM*	-19%	-16%
COCCN1CC(CO)C2(CCN(Cc3cccc(Cl)c3F)CC2)C1 (configuration not stated)	i	?	?	-7%
CN(C)c1cc(=O)c2ccnc(Nc3ccccn3)c2o1	i	-25%[230 µM]	71µM*	8%[70.6 µM]
O=S(=O)(c1ccccc1Cl)N1CCCC(CO)(Cc2cccc(Cl)c2)C1 (configuration not stated)	i	25µM*	?	-27%
COc1cccc(NC(=O)COc2ccc(-c3nnc4n3CCCC4)cc2)c1	i	3%	-13%	-2%
Cc1cc(C)cc(NC(=O)Cn2c(-c3ccccc3)nc(C)c(CCO)c2=O)c1	i	32µM*	?	-11%
COc1ccccc1-n1c(=O)c(C(=O)NC(C)C)nc2cccnc21	.	-7%[172 µM]	-21%[138 µM]	.
CN1C[C@H](C(=O)Nc2cccc(Cl)c2)C[C@H]1c1cccc(C(F)(F)F)c1	i	35µM*	32µM*	-22%[70.6 µM]
Cc1cc(C)cc(-c2ccc(CN3CCCC(NC(=O)Cc4ccc(F)cc4)C3)cc2)c1 (configuration not stated)	.	32µM*	?	.
CSc1cccc(NC(=O)C2CCN(c3cnc4nccnc4c3)CC2)c1	i	8.9µM*	6.3µM*	-2%
COc1ccccc1-c1ccc(CN2CCC(NC(=O)c3ccc(Cl)cc3)C2)cc1 (configuration not stated)	.	25µM*	14µM*	.
O=C(c1ccc(-c2ccc(N3CCSCC3)nc2)cc1)N1CCCCC1	?	?	35µM*	10µM*
COc1cccc(NC(=O)N2CCOC(CN(CC(C)C)C(=O)c3cccc(OC)c3)C2)c1 (configuration not stated)	i	?	-36%	-11%
Cc1ccccc1C(=O)NC1CCN(C(=O)c2ccc(-c3cncnc3)cc2)CC1	.	-9%	-23%	.
CN1CC(=O)N(c2ccccc2F)Cc2c(NCCc3ccccc3)ncnc21	i	45µM*	?	0%
COc1ccc(OC)c(C(O)Cn2ccn3nc(-c4cccs4)cc3c2=O)c1 (configuration not stated)	i	35µM*	?	-14%
O=C(C[C@@H]1CCNC[C@@H]1Cc1cc(COc2ccccc2)on1)Nc1ccccc1	i	40µM*	32µM*	-9%[70.6 µM]
Cc1nnc(-c2cc(C(=O)NC3CCOCC3)ccn2)n1CCc1ccccc1	i	i	89µM*	4%[70.6 µM]
Cc1ccc(Cl)cc1NC(=O)N1CCC(n2cnnc2C2CC2)C1 (configuration not stated)	i	?	i	1%
Cc1ccccc1C(=O)N1CCN(CCn2nc3n(c2=O)CCCC3)CC1	.	i	-2%	.
COc1cccc(-c2cccc(C(=O)N3CCCC3C(=O)NCc3cccs3)c2)c1 (configuration not stated)	.	?	-32%	.
O=C(NCCc1ccc(Cl)cc1)c1nc2sccn2c1-c1ccc(C(F)(F)F)cc1	.	40µM*	20µM*	.
N[C@@H]1CC[C@H](C(=O)N2CCC(Oc3cccc(C(F)(F)F)c3)CC2)C1	i	45µM*	?	3%
CN(Cc1cccnc1)c1nc2c(c(=O)[nH]1)CCN(Cc1cccc(Cl)c1F)CC2	i	25µM*	?	-12%
O=C(NCc1ccccn1)c1csc(N2CCN(c3ccccc3)CC2)n1	i	40µM*	?	-20%
CN(C)C(=O)c1cc(-c2cccnc2)nc2c1cnn2C	.	-29%[172 µM]	-28%[138 µM]	.
